According to PubChem BioAssay (EPA / NIEHS):
Records with an inconclusive call do not appear. Activity calls are given as the source filed them. Rule for the calls: active = hit-call score of the fitted dose curve at least 0.9, where 1 is the maximum; inconclusive = response in the unintended direction; inactive = score below 0.9.

These molecules were tested against human Mitogen-Activated Protein Kinase 1 (MAPK 1), MAPK1 (gene 5594) (UniProt P28482) (assay: NVS_ENZ_hMAPK1: NovaScreen (NVS) Enzymatic Assay for human Mitogen-Activated Protein Kinase 1 (MAPK 1) (AID 2283175)).
Summary of the method: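 Cell-free recombinant human MAPK1 enzymatic assay, fluorescence/electrophoretic mobility shift read at 1 h; loss of signal vs DMSO. Primary screen in duplicate at 25 uM; actives (e.g. ≥30% inhibition) run as concentration-response up to 50 uM.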

Chain of human Mitogen-Activated Protein Kinase 1 (MAPK 1), MAPK1 (gene 5594) (P28482 whole entry, looked up): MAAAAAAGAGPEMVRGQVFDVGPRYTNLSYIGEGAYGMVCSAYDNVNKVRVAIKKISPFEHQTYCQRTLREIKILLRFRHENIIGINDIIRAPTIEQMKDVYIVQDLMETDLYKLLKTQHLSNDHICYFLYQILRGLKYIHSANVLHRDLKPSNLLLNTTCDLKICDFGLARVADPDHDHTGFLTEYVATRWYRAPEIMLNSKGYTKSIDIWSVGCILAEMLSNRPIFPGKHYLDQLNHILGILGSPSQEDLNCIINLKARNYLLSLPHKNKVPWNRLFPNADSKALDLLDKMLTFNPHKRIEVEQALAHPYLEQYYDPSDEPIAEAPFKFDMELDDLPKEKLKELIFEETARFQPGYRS

Structure (SMILES)	outcome	AC50
CCOC(N)=O	inactive	
S=C([S-])NCCNC(=S)[S-].[Mn+2]		5.17 µM (active)
CC(C)CCCCCCc1ccc(O)cc1	inactive	
CN(C)C(=O)NC1(c2ccccc2)CCN(CCC[C@]2(c3ccc(Cl)c(Cl)c3)CCCN(C(=O)c3ccccc3)C2)CC1	inactive	

The molecules below were run against human MET Proto-Oncogene, Receptor Tyrosine Kinase (MET), MET (gene 4233) (UniProt P08581) (assay: NVS_ENZ_hMet: NovaScreen (NVS) Enzymatic Assay for human MET Proto-Oncogene, Receptor Tyrosine Kinase (MET) (AID 2283180)).
Summary of the method: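 Cell-free MET kinase assay using recombinant protein and fluorescent substrate, with mobility-shift separation; read 1 h after dosing. Primary duplicate at 25 uM; actives in singleton concentration-response to 50 uM maximum. Signal loss versus DMSO.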

Structure (SMILES)	outcome	AC50
CC/C(=C(\c1ccccc1)c1ccc(OCCN(C)C)cc1)c1ccccc1	inactive	
O=C1NC(=O)C(c2ccccc2)(c2ccccc2)N1	inactive	
S=C([S-])NCCNC(=S)[S-].[Mn+2]		20.5 µM (active)
CC(C)CCCCCCc1ccc(O)cc1	inactive	
CNS(=O)(=O)c1cc(C(=O)N2CCC(CCN3C4CCC3CC(n3c(C)nc5ccccc53)C4)(c3cccc(F)c3)CC2)c(Cl)cc1F (stereo unspecified)	inactive	
O=C(O)Cc1cc(I)c(Oc2cc(I)c(O)c(I)c2)c(I)c1		26.7 µM (active)

These molecules were tested against human p21 Activated Kinase 4 (PAK4), PAK4 (gene 10298) (UniProt O96013) (assay: NVS_ENZ_hPAK4: NovaScreen (NVS) Enzymatic Assay for human p21 Activated Kinase 4 (PAK4) (AID 2283189)).
Summary of the method: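 Cell-free recombinant human PAK4 activity assay; fluorescent substrate and product separated by electrophoretic mobility shift, read 1 h after dosing. Initially tested in duplicate at 25 uM, relative to DMSO baseline.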

Chain of human p21 Activated Kinase 4 (PAK4), PAK4 (gene 10298) (O96013 whole entry, looked up): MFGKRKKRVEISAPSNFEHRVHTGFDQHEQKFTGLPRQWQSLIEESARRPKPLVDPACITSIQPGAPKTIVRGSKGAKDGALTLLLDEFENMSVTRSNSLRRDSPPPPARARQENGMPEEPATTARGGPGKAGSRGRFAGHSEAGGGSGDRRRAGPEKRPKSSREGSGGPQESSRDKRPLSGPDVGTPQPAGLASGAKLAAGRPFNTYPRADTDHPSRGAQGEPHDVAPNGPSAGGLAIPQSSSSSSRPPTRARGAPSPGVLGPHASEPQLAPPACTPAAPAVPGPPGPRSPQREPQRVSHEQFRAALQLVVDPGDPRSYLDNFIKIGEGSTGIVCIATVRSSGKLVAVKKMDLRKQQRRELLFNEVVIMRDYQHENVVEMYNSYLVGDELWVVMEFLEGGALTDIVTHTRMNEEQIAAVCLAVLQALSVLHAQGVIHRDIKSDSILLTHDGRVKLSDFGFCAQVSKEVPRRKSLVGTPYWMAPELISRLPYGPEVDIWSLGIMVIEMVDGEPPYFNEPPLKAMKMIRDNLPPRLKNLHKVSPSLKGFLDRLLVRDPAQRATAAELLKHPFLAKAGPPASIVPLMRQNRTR

Structure (SMILES)	outcome	AC50
CC/C(=C(\c1ccccc1)c1ccc(OCCN(C)C)cc1)c1ccccc1	inactive	
O=C(c1ccc(OCCN2CCCCC2)cc1)c1c(-c2ccc(O)cc2)sc2cc(O)ccc12	inactive	
S=C([S-])NCCNC(=S)[S-].[Mn+2]		5.91 µM (active)
CN(C)C(=O)NC1(c2ccccc2)CCN(CCC[C@]2(c3ccc(Cl)c(Cl)c3)CCCN(C(=O)c3ccccc3)C2)CC1	inactive	
CC[C@H](C)C(=O)O[C@H]1C[C@@H](C)C=C2C=C[C@H](C)[C@H](CC[C@@H]3C[C@@H](O)CC(=O)O3)[C@H]21	inactive	
O=C(O)Cc1cc(I)c(Oc2cc(I)c(O)c(I)c2)c(I)c1	inactive	

These molecules were tested against human Phosphatase and Tensin Homolog (PTEN), PTEN (gene 5728) (UniProt P60484) (assay: NVS_ENZ_hPTEN: NovaScreen (NVS) Enzymatic Assay for human Phosphatase and Tensin Homolog (PTEN) (AID 2283203)).
Summary of the method: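 Cell-free recombinant human PTEN with fluorescent substrate; product separated by electrophoretic mobility shift and read by fluorescence 1 h after dosing. Primary screen in duplicate at 25 uM, actives followed in concentration series versus DMSO.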

Chain of human Phosphatase and Tensin Homolog (PTEN), PTEN (gene 5728) (P60484 whole entry, looked up): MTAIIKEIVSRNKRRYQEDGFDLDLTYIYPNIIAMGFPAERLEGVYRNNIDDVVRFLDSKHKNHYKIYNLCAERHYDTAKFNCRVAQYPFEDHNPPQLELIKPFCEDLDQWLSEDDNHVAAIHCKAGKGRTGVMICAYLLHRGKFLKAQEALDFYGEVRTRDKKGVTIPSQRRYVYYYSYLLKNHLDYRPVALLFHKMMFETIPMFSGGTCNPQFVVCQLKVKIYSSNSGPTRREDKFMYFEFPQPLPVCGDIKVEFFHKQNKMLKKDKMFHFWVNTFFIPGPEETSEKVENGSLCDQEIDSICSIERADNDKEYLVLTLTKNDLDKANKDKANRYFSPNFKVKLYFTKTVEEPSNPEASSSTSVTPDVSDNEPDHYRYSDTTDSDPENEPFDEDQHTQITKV

Structure (SMILES)	AC50	outcome
S=C([S-])NCCNC(=S)[S-].[Mn+2]	0.933 µM (active)	
CC(C)CCCCCCc1ccc(O)cc1		inactive
CC[C@H](C)C(=O)O[C@H]1C[C@@H](C)C=C2C=C[C@H](C)[C@H](CC[C@@H]3C[C@@H](O)CC(=O)O3)[C@H]21		inactive
NC(=O)N(O)[C@@H]1C=C[C@H](Oc2cccc(Oc3ccc(F)cc3)c2)C1		inactive

These molecules were tested against human Raf-1 Proto-Oncogene, serine/threonine Kinase (RAF1), RAF1 (gene 5894) (UniProt P04049) (assay: NVS_ENZ_hRAF1: NovaScreen (NVS) Enzymatic Assay for human Raf-1 Proto-Oncogene, serine/threonine Kinase (RAF1) (AID 2283216)).
Summary of the method: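 Cell-free recombinant kinase with specific fluorescent substrate, product separated by electrophoretic mobility shift; read 1 h after dosing. Primary screen at 25 uM in duplicate; hits then run in concentration-response up to 50 uM, fitted as loss of signal versus DMSO.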

Chain of human Raf-1 Proto-Oncogene, serine/threonine Kinase (RAF1), RAF1 (gene 5894) (P04049 whole entry, looked up): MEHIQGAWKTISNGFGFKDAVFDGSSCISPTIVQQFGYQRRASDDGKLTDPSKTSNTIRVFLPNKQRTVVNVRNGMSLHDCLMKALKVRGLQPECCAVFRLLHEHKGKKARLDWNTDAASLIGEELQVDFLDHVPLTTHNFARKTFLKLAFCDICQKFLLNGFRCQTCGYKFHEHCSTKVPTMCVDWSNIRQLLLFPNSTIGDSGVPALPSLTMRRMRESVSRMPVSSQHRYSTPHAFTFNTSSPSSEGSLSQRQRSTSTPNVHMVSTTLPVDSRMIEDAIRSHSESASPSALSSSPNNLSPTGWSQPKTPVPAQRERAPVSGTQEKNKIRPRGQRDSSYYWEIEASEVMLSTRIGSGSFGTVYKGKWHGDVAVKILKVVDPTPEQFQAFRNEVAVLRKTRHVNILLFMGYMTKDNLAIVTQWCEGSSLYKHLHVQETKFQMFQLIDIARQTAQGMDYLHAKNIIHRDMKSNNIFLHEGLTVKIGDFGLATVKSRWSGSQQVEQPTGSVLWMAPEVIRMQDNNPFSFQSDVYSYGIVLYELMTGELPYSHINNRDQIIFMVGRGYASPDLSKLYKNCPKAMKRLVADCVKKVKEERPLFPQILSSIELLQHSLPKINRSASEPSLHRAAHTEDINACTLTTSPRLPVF

Structure (SMILES)	outcome
CC(C)(C)[C@@H](O)[C@@H](Cc1ccc(Cl)cc1)n1cncn1	inactive
CC(C)CCCCCCc1ccc(O)cc1	inactive
O=C(O)Cc1cc(I)c(Oc2cc(I)c(O)c(I)c2)c(I)c1	inactive

What follows are molecules tested against human Tyrosine Protein Kinase Receptor Tie-2 (Tie2), TEK (gene 7010) (UniProt Q02763) (assay: NVS_ENZ_hTie2: NovaScreen (NVS) Enzymatic Assay for human Tyrosine Protein Kinase Receptor Tie-2 (Tie2) (AID 2283225)).
Summary of the method: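 Recombinant human Tie2 kinase activity was read cell-free by fluorescence with electrophoretic mobility shift, 1 hour after dosing. The screen used 25 uM in duplicate, then concentration-response up to 50 uM. Signal loss was scored against DMSO.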

Chain of human Tyrosine Protein Kinase Receptor Tie-2 (Tie2), TEK (gene 7010) (Q02763 whole entry, looked up): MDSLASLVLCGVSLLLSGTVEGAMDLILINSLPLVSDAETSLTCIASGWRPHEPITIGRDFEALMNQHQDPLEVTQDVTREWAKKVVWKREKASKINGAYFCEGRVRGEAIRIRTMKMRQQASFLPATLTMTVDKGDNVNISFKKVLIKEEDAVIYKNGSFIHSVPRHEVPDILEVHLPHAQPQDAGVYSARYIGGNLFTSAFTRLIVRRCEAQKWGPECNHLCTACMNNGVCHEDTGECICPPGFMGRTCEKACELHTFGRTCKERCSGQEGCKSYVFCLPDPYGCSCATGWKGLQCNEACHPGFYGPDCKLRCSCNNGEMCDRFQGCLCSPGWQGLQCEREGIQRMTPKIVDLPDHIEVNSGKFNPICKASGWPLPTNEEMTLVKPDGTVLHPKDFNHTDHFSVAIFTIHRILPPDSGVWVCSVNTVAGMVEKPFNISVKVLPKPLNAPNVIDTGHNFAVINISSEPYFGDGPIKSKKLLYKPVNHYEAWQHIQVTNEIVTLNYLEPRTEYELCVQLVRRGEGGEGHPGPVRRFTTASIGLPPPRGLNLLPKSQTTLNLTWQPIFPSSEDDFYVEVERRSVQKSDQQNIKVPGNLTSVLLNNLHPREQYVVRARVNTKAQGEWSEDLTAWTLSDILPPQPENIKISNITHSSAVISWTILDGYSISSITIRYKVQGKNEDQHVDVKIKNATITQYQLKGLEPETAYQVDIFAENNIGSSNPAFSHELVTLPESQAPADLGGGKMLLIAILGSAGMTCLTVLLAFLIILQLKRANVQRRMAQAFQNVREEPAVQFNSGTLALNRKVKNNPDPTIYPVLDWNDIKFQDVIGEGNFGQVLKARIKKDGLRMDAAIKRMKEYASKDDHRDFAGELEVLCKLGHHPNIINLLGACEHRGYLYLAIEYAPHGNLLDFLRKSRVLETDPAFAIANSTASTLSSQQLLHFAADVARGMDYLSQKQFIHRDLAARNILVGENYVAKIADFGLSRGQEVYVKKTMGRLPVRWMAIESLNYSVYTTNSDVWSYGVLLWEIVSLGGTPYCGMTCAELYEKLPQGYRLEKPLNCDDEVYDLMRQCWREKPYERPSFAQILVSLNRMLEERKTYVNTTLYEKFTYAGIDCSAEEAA

Structure (SMILES)	outcome	AC50
CC/C(=C(\c1ccccc1)c1ccc(OCCN(C)C)cc1)c1ccccc1	inactive	
CN(C)C(=O)NC1(c2ccccc2)CCN(CC[C@@]2(c3ccc(F)c(F)c3)CN(C(=O)c3ccccc3)CCO2)CC1	inactive	
O=C(c1ccc(OCCN2CCCCC2)cc1)c1c(-c2ccc(O)cc2)sc2cc(O)ccc12		31 µM (active)
S=C([S-])NCCNC(=S)[S-].[Mn+2]		12.9 µM (active)
CC[C@H](C)C(=O)O[C@H]1C[C@@H](C)C=C2C=C[C@H](C)[C@H](CC[C@@H]3C[C@@H](O)CC(=O)O3)[C@H]21	inactive	
O=C(O)Cc1cc(I)c(Oc2cc(I)c(O)c(I)c2)c(I)c1	inactive	

What follows are molecules tested against rat Acetylcholinesterase (AChE), Ache (gene 83817) (UniProt P37136) (assay: NVS_ENZ_rAChE: NovaScreen (NVS) Enzymatic Assay for rat Acetylcholinesterase (AChE) (AID 2283233)).
Summary of the method: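 Rat brain membrane acetylcholinesterase activity measured colorimetrically 0.33 h after compound addition, loss of signal relative to DMSO. Primary screen in duplicate at 25 uM; actives re-run as concentration-response with 50 uM top concentration.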

Chain of rat Acetylcholinesterase (AChE), Ache (gene 83817) (P37136 whole entry, looked up): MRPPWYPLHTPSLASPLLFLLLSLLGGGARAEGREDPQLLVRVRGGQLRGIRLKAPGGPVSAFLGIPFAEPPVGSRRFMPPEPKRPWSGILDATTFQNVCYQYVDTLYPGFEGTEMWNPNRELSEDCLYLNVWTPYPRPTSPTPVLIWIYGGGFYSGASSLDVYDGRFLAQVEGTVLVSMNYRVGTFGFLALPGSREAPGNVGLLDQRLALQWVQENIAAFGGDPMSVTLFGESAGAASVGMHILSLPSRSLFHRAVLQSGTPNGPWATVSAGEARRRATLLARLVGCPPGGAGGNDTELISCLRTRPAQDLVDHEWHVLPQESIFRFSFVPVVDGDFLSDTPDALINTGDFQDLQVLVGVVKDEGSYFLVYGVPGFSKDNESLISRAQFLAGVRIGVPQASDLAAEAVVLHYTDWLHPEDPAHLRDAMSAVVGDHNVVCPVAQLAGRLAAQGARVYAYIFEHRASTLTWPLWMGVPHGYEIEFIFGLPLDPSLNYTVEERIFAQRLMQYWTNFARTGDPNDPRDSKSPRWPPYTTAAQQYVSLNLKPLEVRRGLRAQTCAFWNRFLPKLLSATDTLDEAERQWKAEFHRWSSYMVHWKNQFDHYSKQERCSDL

Structure (SMILES)	outcome
S=C([S-])NCCNC(=S)[S-].[Mn+2]	inactive
CNS(=O)(=O)c1cc(C(=O)N2CCC(CCN3C4CCC3CC(n3c(C)nc5ccccc53)C4)(c3cccc(F)c3)CC2)c(Cl)cc1F (stereo unspecified)	inactive
NC(=O)N(O)[C@@H]1C=C[C@H](Oc2cccc(Oc3ccc(F)cc3)c2)C1	inactive

The molecules below were run against rat Monoamine Oxidase, MAO-B, Peripheral (MAOBP), Maob (gene 25750) (UniProt P19643) (assay: NVS_ENZ_rMAOBP: NovaScreen (NVS) Enzymatic Assay for rat Monoamine Oxidase, MAO-B, Peripheral (MAOBP) (AID 2283242)).
Chain of rat Monoamine Oxidase, MAO-B, Peripheral (MAOBP), Maob (gene 25750) (P19643 whole entry, looked up): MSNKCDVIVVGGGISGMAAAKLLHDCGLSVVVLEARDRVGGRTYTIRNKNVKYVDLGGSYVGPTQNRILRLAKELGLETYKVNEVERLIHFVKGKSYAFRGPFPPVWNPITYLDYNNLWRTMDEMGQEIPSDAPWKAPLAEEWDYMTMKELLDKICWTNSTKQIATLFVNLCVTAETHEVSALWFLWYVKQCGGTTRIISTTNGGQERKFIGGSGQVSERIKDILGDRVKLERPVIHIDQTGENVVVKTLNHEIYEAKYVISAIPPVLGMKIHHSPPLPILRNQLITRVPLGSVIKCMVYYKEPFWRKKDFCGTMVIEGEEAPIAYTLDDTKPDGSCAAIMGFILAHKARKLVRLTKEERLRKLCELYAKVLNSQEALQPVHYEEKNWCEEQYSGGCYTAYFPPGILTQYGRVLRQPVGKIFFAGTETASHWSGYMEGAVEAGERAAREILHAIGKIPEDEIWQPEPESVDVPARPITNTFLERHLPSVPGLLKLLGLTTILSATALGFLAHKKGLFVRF

Structure (SMILES)	AC50	outcome
COc1cccc(-c2ccc(/C=C\CN3CCCCCC3)cc2Cl)c1	11.6 µM (active)	
O=C(c1ccc(OCCN2CCCCC2)cc1)c1c(-c2ccc(O)cc2)sc2cc(O)ccc12	10.8 µM (active)	
Cc1occc1C(=O)Nc1ccc(C(=O)N2CCC(F)(F)/C(=C\C(=O)N3CCC(N4CCCCC4)CC3)c3ccccc32)cc1	9.05 µM (active)	
S=C([S-])NCCNC(=S)[S-].[Mn+2]		inactive
O=C1c2ccccc2C(=O)N1CCc1noc(-c2ccc(CN3CCCCCC3)s2)n1	11.4 µM (active)	
CNS(=O)(=O)c1cc(C(=O)N2CCC(CCN3C4CCC3CC(n3c(C)nc5ccccc53)C4)(c3cccc(F)c3)CC2)c(Cl)cc1F (stereo unspecified)		inactive
CN(C)C(=O)NC1(c2ccccc2)CCN(CCC[C@]2(c3ccc(Cl)c(Cl)c3)CCCN(C(=O)c3ccccc3)C2)CC1		inactive
COc1cccc([C@H](O)C2CCN(CCc3ccc(F)cc3)CC2)c1OC	12.5 µM (active)	

Each molecule was assayed against human Neonicotinoid receptor (NNR), CHRNA2 (gene 1135) (UniProt Q15822) (assay: NVS_LGIC_hNNR_NBungSens: NovaScreen (NVS) Ligand-Gated Ion Channel Assay for human Neonicotinoid receptor (NNR) (AID 2283313)).
Summary of the method: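 Radioligand displacement on human neuroblastoma membranes, 2 h, filter-based scintillation counting. Primary screen in duplicate at 25 uM; chemicals passing threshold (e.g. 30% inhibition) run singleton concentration-response to 50 uM; loss of binding fitted versus DMSO.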

Chain of human Neonicotinoid receptor (NNR), CHRNA2 (gene 1135) (Q15822 whole entry, looked up): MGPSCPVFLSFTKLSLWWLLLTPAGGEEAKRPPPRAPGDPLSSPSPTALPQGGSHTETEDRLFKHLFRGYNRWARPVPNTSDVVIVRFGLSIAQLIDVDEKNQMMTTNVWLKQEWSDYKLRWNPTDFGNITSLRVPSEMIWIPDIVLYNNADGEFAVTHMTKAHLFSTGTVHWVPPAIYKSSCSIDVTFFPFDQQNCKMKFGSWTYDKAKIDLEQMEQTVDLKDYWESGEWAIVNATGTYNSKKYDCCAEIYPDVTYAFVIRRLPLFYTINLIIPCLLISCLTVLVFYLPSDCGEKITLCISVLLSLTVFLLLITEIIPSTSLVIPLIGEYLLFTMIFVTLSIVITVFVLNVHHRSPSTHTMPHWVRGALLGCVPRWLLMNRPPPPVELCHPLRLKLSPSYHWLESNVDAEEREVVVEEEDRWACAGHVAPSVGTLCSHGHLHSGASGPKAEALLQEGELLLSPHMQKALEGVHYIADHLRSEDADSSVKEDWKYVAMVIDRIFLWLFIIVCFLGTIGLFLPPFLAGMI

Structure (SMILES)	AC50	outcome
CN1CCC[C@H]1c1cccnc1	1.3 µM (active)	
COc1cccc(-c2ccc(/C=C\CN3CCCCCC3)cc2Cl)c1	22.6 µM (active)	
O=C(c1ccc(OCCN2CCCCC2)cc1)c1c(-c2ccc(O)cc2)sc2cc(O)ccc12	16.7 µM (active)	
S=C([S-])NCCNC(=S)[S-].[Mn+2]		inactive
CNS(=O)(=O)c1cc(C(=O)N2CCC(CCN3C4CCC3CC(n3c(C)nc5ccccc53)C4)(c3cccc(F)c3)CC2)c(Cl)cc1F (stereo unspecified)		inactive
NC(=O)N(O)[C@@H]1C=C[C@H](Oc2cccc(Oc3ccc(F)cc3)c2)C1	41.2 µM (active)	
